According to PubChem BioAssay:
Activity calls are given as the source filed them.

Assays:
[1] = E. coli DRC41 culture turbidity changes, primary screen, E. coli filamentation inducer project, strain DRC41, OD650, 48 h (AID 1152);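 also: E. coli MC1000 strain DRC41 lacking acrAB efflux pump and sulA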; details: E. coli DRC41 (acrAB sulA), higher = more signal, called active from +8 up or from −8 down
[2] = small-molecule binders of probe aLefty1, primary screen, biochemical, small-molecule microarray, 635/667 nm fluorescence (AID 1153); details: higher = more signal;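 also: score merges spot fluorescence with signal-to-noise ratio from the scanned slide images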
[3] = PSAC antagonists in infected red cells, primary screen, cell-based, P. falciparum Indochina, OD700, 1 h (AID 1154); details: P. falciparum Indochina infected RBC osmotic lysis, higher = more signal, called active from +8 up or from −8 down
[4] = PSAC antagonists in infected red cells, primary screen, cell-based, P. falciparum Indochina, OD700, 2 h (AID 1155);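 also: lysis reports solute entry through the parasite surface anion channel PSAC; channel blockers reduce lysis of infected cells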; details: P. falciparum Indochina infected erythrocytes, osmotic lysis OD700; higher = more signal, called active from +8 up or from −8 down
[5] = osmotic lysis modulators in infected erythrocytes, primary screen, PSAC antagonist project, cell-based, P. falciparum Indochina, OD700, 3 h (AID 1156); details: higher = more signal, called active from +8 up or from −8 down
[6] = PSAC antagonists in infected red cells, primary screen, cell-based, P. falciparum Indochina, OD700, 18 h (AID 1157); details: P. falciparum Indochina infected erythrocytes, osmotic lysis OD700, 18 h; higher = more signal, called active from +8 up or from −8 down
[7] = modulators of S6 phosphorylation in cells, primary screen, cell-based, A549, cytoblot, luminescence, serum-stimulated (AID 1158); details: A549 phospho-S6 cytoblot, 5 h, higher = more signal;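 also: serum-stimulated A549 lung adenocarcinoma cells; signal is phosphorylated S6 detected by cytoblot immunostaining with HRP secondary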
[8] = target: NADPH oxidase 2 (Homo sapiens) (UniProt P04839); experiment: NOX2-dependent H2O2 signal modulators, primary screen, NOX inhibitor project, cell-based, HEK293-NOX2, PMA-stimulated, Amplex Red fluorescence (AID 1159); details: 45 min, higher = more signal, called active from +8 up or from −8 down; also: test concentration not given here
[9] = target: NADPH oxidase 4 (Homo sapiens) (UniProt Q9NPH5); experiment: NOX4-dependent H2O2 signal modulators, primary screen, NOX inhibitor project, cell-based, HEK293-NOX4, tetracycline-induced, Amplex Red fluorescence (AID 1160); details: 45 min, higher = more signal, called active from +8 up or from −8 down
[10] = target: NADPH oxidase 5 (Homo sapiens) (UniProt Q96PH1); experiment: NOX5-dependent H2O2 signal modulators, primary screen, NOX inhibitor project, cell-based, HEK293-NOX5, Amplex Red fluorescence (AID 1161); details: HEK293-NOX5, ionomycin, 45 min, higher = more signal
[11] = A549 cell viability effects, profiling panel, calcein-AM fluorescence, 48 h, basal (AID 1162); details: higher = more signal; also: test concentration not given here
[12] = adipocyte viability effects, profiling panel, cell-based, 3T3-L1 adipocytes, calcein-AM fluorescence, 48 h, basal (AID 1163); details: 3T3-L1 adipocytes viability, higher = more signal; also: test concentration not given here
[13] = HepG2 cell viability effects, profiling panel, calcein-AM fluorescence, 48 h, basal (AID 1164); details: higher = more signal; also: test concentration not given here
[14] = MM1S cell viability effects, profiling panel, calcein-AM fluorescence, 48 h, basal (AID 1165); details: higher = more signal;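 also: viability of MM1S multiple myeloma cells under basal unstimulated conditions; test concentration not given here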
[15] = basal RPMI8226 viability, no added stimulus, profiling panel, cell-based, calcein-AM fluorescence, 48 h, PK04 Diversity Set (AID 1166); details: RPMI8226 myeloma viability, higher = more signal;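 also: cells grown under basal conditions without added stimulus; test concentration not given here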
[16] = basal HepG2 mitochondrial membrane potential changes, profiling panel, cell-based, JC-1 fluorescence, 24 h, 100 nL compound (AID 1167); details: higher = more signal; also: test concentration not given here
[17] = basal 3T3-L1 adipocyte mitochondrial potential changes, profiling panel, cell-based, JC-1 fluorescence, 3T3-L1 adipocytes, 24 h, 100 nL compound (AID 1168); details: JC-1 mitochondrial fluorescence, higher = more signal, called active from +8 up or from −8 down; also: test concentration not given here
[18] = basal RPMI8226 mitochondrial membrane potential changes, profiling panel, cell-based, JC-1 fluorescence, 24 h, 100 nL compound (AID 1169); details: RPMI8226 myeloma, JC-1 mitochondrial potential fluorescence, higher = more signal; also: test concentration not given here
[19] = basal MM1S mitochondrial membrane potential changes, profiling panel, cell-based, JC-1 fluorescence, 24 h, 100 nL compound (AID 1170); details: higher = more signal; also: test concentration not given here
[20] = A549 lung cancer cell viability effects, profiling panel, resazurin fluorescence, 24 h, PK04 Diversity Set (AID 1171); details: higher = more signal, called active from +8 up or from −8 down; also: test concentration not given here

NADPH oxidase 4 (Homo sapiens), sequence (Q9NPH5 whole entry, looked up): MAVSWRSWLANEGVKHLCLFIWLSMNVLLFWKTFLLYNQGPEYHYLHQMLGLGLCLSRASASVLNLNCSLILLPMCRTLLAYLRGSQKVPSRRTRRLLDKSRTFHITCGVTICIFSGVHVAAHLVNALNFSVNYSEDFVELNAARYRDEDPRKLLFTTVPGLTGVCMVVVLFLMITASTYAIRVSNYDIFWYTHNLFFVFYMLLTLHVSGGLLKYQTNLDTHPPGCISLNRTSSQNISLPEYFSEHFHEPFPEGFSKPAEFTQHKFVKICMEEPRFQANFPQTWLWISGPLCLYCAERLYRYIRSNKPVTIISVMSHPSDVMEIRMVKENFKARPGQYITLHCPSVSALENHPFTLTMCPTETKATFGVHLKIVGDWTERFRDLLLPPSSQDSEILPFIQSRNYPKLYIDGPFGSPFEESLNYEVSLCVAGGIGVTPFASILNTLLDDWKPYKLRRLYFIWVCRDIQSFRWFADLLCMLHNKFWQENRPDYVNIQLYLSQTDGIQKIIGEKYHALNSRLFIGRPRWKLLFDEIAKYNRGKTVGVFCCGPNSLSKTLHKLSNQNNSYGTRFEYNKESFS
NADPH oxidase 2 (Homo sapiens), sequence (P04839 whole entry, looked up): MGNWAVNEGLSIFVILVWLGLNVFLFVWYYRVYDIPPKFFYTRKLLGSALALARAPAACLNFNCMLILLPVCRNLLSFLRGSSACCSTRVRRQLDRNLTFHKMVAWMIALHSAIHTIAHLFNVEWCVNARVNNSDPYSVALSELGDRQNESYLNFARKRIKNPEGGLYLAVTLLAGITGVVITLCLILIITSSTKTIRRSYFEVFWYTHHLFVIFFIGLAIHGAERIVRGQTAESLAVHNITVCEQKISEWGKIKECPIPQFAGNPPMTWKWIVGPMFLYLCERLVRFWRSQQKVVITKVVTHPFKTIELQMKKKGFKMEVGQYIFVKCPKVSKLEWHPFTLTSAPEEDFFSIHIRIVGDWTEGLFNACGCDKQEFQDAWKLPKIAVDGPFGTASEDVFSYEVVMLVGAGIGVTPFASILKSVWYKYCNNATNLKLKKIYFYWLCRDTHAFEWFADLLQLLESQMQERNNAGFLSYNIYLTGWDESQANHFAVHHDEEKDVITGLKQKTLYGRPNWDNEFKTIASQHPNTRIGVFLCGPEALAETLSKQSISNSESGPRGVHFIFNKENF
NADPH oxidase 5 (Homo sapiens), sequence (Q96PH1 whole entry, looked up): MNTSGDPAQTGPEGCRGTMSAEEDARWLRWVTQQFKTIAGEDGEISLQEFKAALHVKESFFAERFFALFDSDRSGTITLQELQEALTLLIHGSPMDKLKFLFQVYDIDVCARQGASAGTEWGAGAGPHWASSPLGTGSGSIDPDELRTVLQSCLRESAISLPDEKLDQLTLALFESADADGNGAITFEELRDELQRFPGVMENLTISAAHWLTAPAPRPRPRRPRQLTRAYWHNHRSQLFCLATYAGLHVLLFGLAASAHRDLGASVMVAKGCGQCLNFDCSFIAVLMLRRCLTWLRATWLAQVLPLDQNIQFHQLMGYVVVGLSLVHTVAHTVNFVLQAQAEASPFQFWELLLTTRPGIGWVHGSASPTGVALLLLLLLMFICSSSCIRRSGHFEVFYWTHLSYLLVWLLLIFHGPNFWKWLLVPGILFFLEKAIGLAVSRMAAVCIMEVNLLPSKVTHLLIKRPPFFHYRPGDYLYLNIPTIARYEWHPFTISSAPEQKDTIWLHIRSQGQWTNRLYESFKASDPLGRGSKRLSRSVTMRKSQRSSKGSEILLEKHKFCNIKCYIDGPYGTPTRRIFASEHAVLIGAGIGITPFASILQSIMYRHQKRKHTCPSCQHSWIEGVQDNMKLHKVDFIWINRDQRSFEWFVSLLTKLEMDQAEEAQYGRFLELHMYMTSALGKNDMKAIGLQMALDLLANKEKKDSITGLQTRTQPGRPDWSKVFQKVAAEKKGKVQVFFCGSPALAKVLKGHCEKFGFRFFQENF

SMILES | z-score [1] | composite z-score [2] | z-score [3] | z-score [4] | z-score [5] | z-score [6] | z-score [7] | z-score [8] | z-score [9] | z-score [10] | z-score [11] | z-score [12] | z-score [13] | z-score [14] | z-score [15] | z-score [16] | z-score [17] | z-score [18] | z-score [19] | z-score [20]
CO[C@@H]1COC(=O)CC=C[C@@H](C)[C@@H]2C=C[C@H](O)[C@@H](COC(=O)[C@H](C)NC(=O)CC=C[C@H]1C)O2 | 0.457 (inactive) | -0.626 | -0.761 (inactive) | -1.27 (inactive) | 0.564 (inactive) | -2.4 (inactive) | -0.309 | -0.573 (inactive) | 0.165 (inactive) | 0.605 | 0.495 | 0.29 | -0.857 | 0.23 | 0.706 | -0.086 | -1.62 (inactive) | 0.583 | -0.385 | 0.612 (inactive)
CCCCCN1CC=CC23O[C@@H]4C=CCOC(=O)[C@@H]4[C@H]2C(=O)N(C(CO)C(C)C)[C@@H]3C1=O (stereo not given in full) | 0.374 (inactive) | -0.0479 | 0.901 (inactive) | 0.661 (inactive) | 0.445 (inactive) | 0.307 (inactive) | -0.0997 | 0.965 (inactive) | 0.694 (inactive) | 1.24 | -0.0343 | -0.372 | -0.0721 | 0.949 | 0.12 | -0.794 | 0.196 (inactive) | -0.0576 | 0.782 | 0.0963 (inactive)
Cc1cc2c(c(=O)o1)[C@H](O)[C@H]1O[C@H]1C2=O | -0.743 (inactive) | -0.237 | -0.228 (inactive) | 0.496 (inactive) | 0.716 (inactive) | 0.0033 (inactive) | -0.573 | 1.67 (inactive) | -1.04 (inactive) | -1.39 | -0.728 | 0.287 | -1.03 | -3.45 | -2.96 | -1.31 | -0.883 (inactive) | 0.433 | -1.12 | -0.506 (inactive)
CN1C(=O)C2C=CC(C(O)c3ccc(I)cc3)N(NC(=O)OC(C)(C)C)C2C1=O (stereo not given) | -1.55 (inactive) | 0.317 | 0.365 (inactive) | 0.214 (inactive) | -0.43 (inactive) | 1 (inactive) | -1.09 | -1.01 (inactive) | -0.982 (inactive) | -0.411 | -0.872 | -0.692 | -1.28 | -0.0342 | -0.297 | -1.56 | -0.474 (inactive) | -0.698 | 0.804 | -0.312 (inactive)
c1ccc(C2NCCc3c2[nH]c2ccccc32)cc1 (stereo not given) | -1.78 (inactive) | 0.155 | 1.07 (inactive) | 0.709 (inactive) | 0.806 (inactive) | -0.0204 (inactive) | -0.513 | 0.943 (inactive) | -0.561 (inactive) | 1.23 | -0.479 | 0.381 | -0.704 | -0.402 | -0.742 | -2.18 | -0.424 (inactive) | 0.0801 | 0.299 | 0.272 (inactive)
C=CCNC(=O)[C@H]1[C@@H]2C(=O)O[C@@H](c3ccccc3)[C@@H](c3ccccc3)N2[C@@H](c2ccc(O)cc2)[C@]12C(=O)N(C(=O)OCCOC)c1ccc(C#CC3=CCCCC3)cc12 | -0.383 (inactive) | 1.81 | 1.65 (inactive) | 0.929 (inactive) | 0.0207 (inactive) | 0.506 (inactive) | -0.25 | 1.96 (inactive) | -0.149 (inactive) | 1.47 | -1.1 | 0.537 | -0.444 | -2.53 | -3.23 | -1.47 | -0.777 (inactive) | -0.611 | -0.324 | 0.512 (inactive)
COc1ccc(O[C@H]2C=C[C@@H](c3ccccc3)O[C@@H]2COC(=O)CCC(C)=NOC(C)CN2CCCCc3nc(C)c(C)cc32)cc1 (stereo not given in full) | 0.233 (inactive) | -0.584 | 21.7 (active) | 3.58 (inactive) | 1.68 (inactive) | 1.15 (inactive) | -0.0603 | -2.04 (inactive) | -0.369 (inactive) | -0.824 | -0.294 | -0.471 | 0.197 | -1.35 | -0.666 | 0.775 | -0.313 (inactive) | -0.508 | -0.903 | 1.61 (inactive)
CO[C@H]1O[C@H](CO)[C@@H](OC(=O)Nc2ccc(C#N)cc2)[C@H](OC(=O)c2cc3ccccc3[nH]2)[C@H]1OC(=O)c1cc2ccccc2[nH]1 | 2.89 (inactive) | 0.254 | 3.44 (inactive) | 0.178 (inactive) | 1.71 (inactive) | -0.418 (inactive) | 2.06 | -3.9 (inactive) | -0.214 (inactive) | -4.49 | 2.71 | 0.221 | 0.837 | -2.28 | -0.909 | -1.55 | 0.53 (inactive) | -0.405 | -0.384 | -1.49 (inactive)
CO[C@H]([C@@H](C)[C@H](OC)c1ccccc1)[C@H](C)[C@@H](OC)[C@H](C)C(C)=O | -0.558 (inactive) | -0.288 | 0.815 (inactive) | 0.196 (inactive) | -0.181 (inactive) | 0.269 (inactive) | -0.2 | -0.0369 (inactive) | 0.0305 (inactive) | 0.447 | 1.29 | -0.305 | 0.278 | 0.48 | -0.345 | 0.0892 | 1.16 (inactive) | -0.141 | 0.692 | -0.0733 (inactive)
